{"source": "PubChem BioAssay (EPA / NIEHS)", "key": {"[1]": {"test": "CCTE_Mundy_HCI_Cortical_Synap_Neur_Matur_BPCount: CCTE's Synaptogenesis and Neurite Maturation Assay in rat cortical cells for Branch Point Count, Mundy Lab (AID 2284211)", "in_short": "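In this multiplexed morphology assay, cortical cells from rat receive chemicals at DIV 7 and are fixed at DIV 12, then immunostained and imaged; branch points are counted, with DMSO as baseline.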"}, "[2]": {"test": "CCTE_Mundy_HCI_Cortical_NOG_NeuriteCount: CCTE's Neurite Outgrowth Assay in rat cortical cells for Neurite Count, Mundy Lab (AID 2284212);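 further: cells fixed about two days after chemical exposure began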", "in_short": "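Rat cortical primary cells; compound added 2 h post-plating, 1/10 dilution of working solution. Anti-betaIII-tubulin/AF488 ICC; ArrayScan neurite count vs DMSO.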"}, "[3]": {"test": "CCTE_Mundy_HCI_Cortical_NOG_NeuriteLength: CCTE's Neurite Outgrowth Assay in rat cortical cells for Neurite Length, Mundy Lab (AID 2284213);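 further: neurites imaged about 48 to 50 h after chemical exposure began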", "in_short": "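First, rat primary cortical cells were plated and, 2 h later, given test chemical as a 1/10 dilution. Finally, βIII-tubulin immunostaining enabled automated imaging of neurite length.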"}, "[4]": {"test": "CCTE_Mundy_HCI_Cortical_Synap_Neur_Matur_NeuriteLength: CCTE's Synaptogenesis and Neurite Maturation Assay in rat cortical cells for Neurite Length, Mundy Lab (AID 2284214)", "in_short": "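DMSO-normalised neurite length, from high-content imaging of anti-MAP2-stained rat cortical cells fixed at DIV 12. Glia were suppressed with AraC (DIV 5) before chemical exposure from DIV 7.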"}, "[5]": {"test": "CCTE_Mundy_HCI_Cortical_Synap_Neur_Matur_SynapseCount: CCTE's Synaptogenesis and Neurite Maturation Assay in rat cortical cells for Synapse Count, Mundy Lab (AID 2284218)", "in_short": "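Endpoint: synapses/neuron by HCI (synaptophysin puncta on MAP2-labelled neurites, Hoechst nuclei). Rat primary cortical cells, AraC DIV 5, dosed DIV 7, fixed DIV 12; DMSO negative control.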"}, "[6]": {"test": "CCTE_Mundy_HCI_Cortical_Synap_Neur_Matur_NeuriteCount: CCTE's Synaptogenesis and Neurite Maturation Assay in rat cortical cells for Neurite Count, Mundy Lab (AID 2284222)", "in_short": "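Primary rat cortical cells were plated, treated with AraC at DIV 5, then exposed to chemicals from DIV 7 through DIV 12. After fixation and immunostaining for MAP2 and synaptophysin, imaging quantified neurites, with DMSO as the negative control.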"}, "[7]": {"test": "CCTE_Mundy_HCI_Cortical_Synap_Neur_Matur_CellBodySpotCount: CCTE's Synaptogenesis and Neurite Maturation Assay in rat cortical cells for Cell Body Spot Count, Mundy Lab (AID 2284223)", "in_short": "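Primary rat cortical cultures, AraC added at DIV 5; dosed DIV 7 through DIV 12 […]. Fixed, stained for MAP2 and synaptophysin with Hoechst; cell body-associated synaptophysin puncta per neuron counted by high-content imaging, loss vs DMSO.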"}, "[8]": {"test": "CCTE_Mundy_HCI_hNP1_Pro_ResponderAvgInten: CCTE's Proliferation Assay in human neuroprogenitor cells, Mundy Lab (AID 2284224; active means hit-call score of the fitted dose curve at least 0.9, where 1 is the maximum)", "in_short": "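Proliferation was scored as BrdU labelling intensity in human neural progenitors derived from WA09 embryonic cells, measured 26.25 hours after chemical dosing. Activity was fitted relative to DMSO.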"}, "[9]": {"test": "UKN2_HCS_IMR90_cell_viability: Viability Assessment in the University of Konstanz (UKN) Leist Lab Neural Crest Cell Migration Assay in human induced IMR90 Pluripotent Stem Cells (UKN2) (AID 2284233)", "in_short": "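After calcein-AM/Hoechst staining, viability is quantified by high-content fluorescence imaging, relative to DMSO, in iPSC (IMR90)-derived neural crest cells. Exposure lasts 24 h, starting after a 24 h migration period on PLO/laminin/fibronectin coating.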"}, "[10]": {"test": "CCTE_Mundy_HCI_Cortical_NOG_NeuronCount: CCTE's Neurite Outgrowth Assay in rat cortical cells for Neuron Count, Mundy Lab (AID 2284236; active means hit-call score of the fitted dose curve at least 0.9, where 1 is the maximum;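 further: cells exposed to compound for about 48 hours before fixation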)", "in_short": "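Read-out: neuron number by high-content imaging of betaIII-tubulin (Alexa Fluor-488) and Hoechst-labelled rat primary cortical cells.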"}, "[11]": {"test": "CCTE_Mundy_HCI_Cortical_NOG_BPCount: CCTE's Neurite Outgrowth Assay in rat cortical cells for Branch Point Count, Mundy Lab (AID 2284237);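 further: branch points counted about two days after chemical exposure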", "in_short": "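Measured 50.33 h after dosing, this morphology endpoint uses rat primary cortical cultures labelled for betaIII-tubulin. Branch points are quantified by high-content imaging, with DMSO as negative control and baseline.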"}, "[12]": {"test": "CCTE_Mundy_HCI_hNP1_Casp3_7: CCTE's Caspase-Glo 3/7 Assay in human neuroprogenitor cells for Apoptosis, Mundy Lab (AID 2284240)", "in_short": "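Apoptosis is scored by activated caspase-3/7 luminescence in WA09-derived neural progenitor cells, measured 26.5 h after chemical dosing. Values represent gain of signal relative to DMSO vehicle.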"}, "[13]": {"test": "CCTE_Mundy_HCI_Cortical_Synap_Neur_Matur_NeuronCount: CCTE's Synaptogenesis and Neurite Maturation Assay in rat cortical cells for Neuron Count, Mundy Lab (AID 2284242; active means hit-call score of the fitted dose curve at least 0.9, where 1 is the maximum)", "in_short": "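Measured at DIV 12: fluorescently labelled neurons (Hoechst nuclei, MAP2) in rat primary cortical cultures, counted by high-content imaging. AraC suppressed glia from DIV 5; DMSO served as negative control.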"}, "[14]": {"test": "IUF_NPC2a_radial_glia_migration_120hr: Leibniz Research Institute for Environmental Medicine (IUF) 120-hour Neural Progenitor Cell Migration Assay for Radial Glia Migration (NPC2a) (AID 2284298)", "in_short": "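Human fetal-cortex neural progenitor spheres (0.3 mm) plated on poly-D-lysine/laminin in N2 differentiation medium, exposed 120 h at 37C with half-medium renewal at day 3. Radial glia migration distance (um) measured from Hoechst-stained nuclei images; DMSO baseline.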"}, "[15]": {"test": "IUF_NPC2a_radial_glia_migration_72hr: Leibniz Research Institute for Environmental Medicine (IUF) 72-hour Neural Progenitor Cell Migration Assay for Radial Glia Migration (NPC2a) (AID 2284299)", "in_short": "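Spheres of human primary neural progenitors migrate on poly-D-lysine/laminin under compound exposure at 37C, 5% CO2. The 72 h radial glia migration distance comes from brightfield images, measured manually.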"}, "[16]": {"test": "IUF_NPC3_neuronal_differentiation_120hr: Leibniz Research Institute for Environmental Medicine (IUF) 120-hour Neuronal Differentiation Assay (NPC3) (AID 2284301)", "in_short": "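Value is percent TUBB3-positive neurons among Hoechst-stained nuclei in the migration area, scored by trained CNN after 120 h differentiation. Primary hNPC spheres on poly-D-lysine/laminin, N2 medium, continuous dosing from day 0, half-refeed day 3; DMSO reference.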"}, "[17]": {"test": "IUF_NPC4_neurite_length_120hr: Leibniz Research Institute for Environmental Medicine (IUF) 120-hour Neuronal Morphology Assay for Neurite Length (NPC4) (AID 2284302)", "in_short": "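Neurite length, the mean in um across TUBB3-stained neurons, is derived by skeletonization of high-content images after 120 h differentiation. Compound exposure, 7 concentrations plus solvent control, ran from plating of hNPC spheres on poly-D-lysine/laminin, with medium half-replaced on day 3.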"}, "[18]": {"test": "IUF_NPC5_oligodendrocyte_differentiation_120hr: Leibniz Research Institute for Environmental Medicine (IUF) 120-hour Oligodendrocyte Differentiation Assay (NPC5) (AID 2284304; active means hit-call score of the fitted dose curve at least 0.9, where 1 is the maximum;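 further: share of O4-positive cells among Hoechst nuclei found by CNN image analysis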)", "in_short": "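Human fetal neural progenitor spheres (0.3 mm) plated on poly-D-lysine/laminin in N2 differentiation medium and exposed for 120 h at 7 concentrations, with half-medium renewal at day 3. O4-positive cells identified by CNN, expressed as percent of Hoechst nuclei.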"}, "[19]": {"test": "IUF_NPC2-5_cytotoxicity_120hr: Cytotoxicity Assessment at 120 hours in the Leibniz Research Institute for Environmental Medicine (IUF) Neural Progenitor Cell Migration and Differentiation Assay (NPC2-5) (AID 2284307; active means hit-call score of the fitted dose curve at least 0.9, where 1 is the maximum)", "in_short": "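Human fetal (GW 16-19) neural progenitor spheres (0.3 mm) plated on poly-D-lysine/laminin in N2 differentiation medium, exposed 120 h with half-medium renewal at day 3; 7 concentrations plus solvent control, DMSO ≤0.1%. LDH release in supernatant read by resorufin fluorescence.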"}, "[20]": {"test": "IUF_NPC2-5_cell_number_120hr: Cell Number Assessment at 120 hours in the Leibniz Research Institute for Environmental Medicine (IUF) Neural Progenitor Cell Migration and Differentiation Assay (NPC2-5) (AID 2284308)", "in_short": "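Human fetal neural progenitor spheres (0.3 mm) plated on poly-D-lysine/laminin in N2 differentiation medium, exposed five days across 7 concentrations with half-medium refresh at day 3. Hoechst-positive nuclei counted in migration area at 120 h, relative to DMSO.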"}, "[21]": {"test": "IUF_NPC2-5_viability_120hr: Viability Assessment at 120 hours in the Leibniz Research Institute for Environmental Medicine (IUF) Neural Progenitor Cell Migration and Differentiation Assay (NPC2-5) (AID 2284312)", "in_short": "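Alamar blue resorufin fluorescence read after 5 days of differentiation, with compound present from day 0 and replenished at day 3. Primary hNPC spheres on laminin-coated plates, 37C; seven concentrations plus solvent control, fitted against DMSO.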"}, "[22]": {"test": "IUF_NPC1_cytotoxicity_72hr: Cytotoxicity Assessment at 72 hours in the Leibniz Research Institute for Environmental Medicine (IUF) Neural Progenitor Cell Proliferation Assay (NPC1) (AID 2284332; active means hit-call score of the fitted dose curve at least 0.9, where 1 is the maximum;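 further: rising LDH signal means more cytotoxicity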)", "in_short": "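Readout is fluorescence from LDH-dependent resazurin conversion, sampled from culture medium after compound contact lasting 72 h. Each well holds one 0.25-0.35 mm human progenitor sphere kept at 37C, 5% CO2 with EGF and FGF.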"}, "[23]": {"test": "CCTE_Mundy_HCI_iCellGluta_NOG_NeuronCount: CCTE's Neurite Outgrowth Assay in iCellGluta cells for Neuron Count, Mundy Lab (AID 2284340; active means hit-call score of the fitted dose curve at least 0.9, where 1 is the maximum;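 further: cells fixed about 48 h after compound addition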)", "in_short": "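Neuron count read by automated high-content imaging of Hoechst 33342 and betaIII-tubulin/Alexa Fluor-488 labelling in human iPSC glutamatergic neurons. Activity fitted relative to DMSO.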"}, "[24]": {"test": "CCTE_Mundy_HCI_iCellGluta_NOG_NeuriteCount: CCTE's Neurite Outgrowth Assay in iCellGluta cells for Neurite Count, Mundy Lab (AID 2284342; active means hit-call score of the fitted dose curve at least 0.9, where 1 is the maximum;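 further: chemical exposure about 48 hours starting 2 hours after plating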)"}}, "note": "Records with an inconclusive call do not appear. Active and inactive are the calls of the source. How the source made its calls, unless noted: active means hit-call score of the fitted dose curve at least 0.9, where 1 is the maximum; inactive means score below 0.9.", "data": [{"smiles": "CC1(C)C(C=C(Cl)c2ccc(Cl)cc2)C1C(=O)OC(C#N)c1ccc(F)c(Oc2ccccc2)c1", "note": "(centres undefined)", "values": [{"measurement": "AC50", "setting": "[1]", "value": "50 µM (active)"}, {"measurement": "AC50", "setting": "[2]", "value": "39.1 µM (active)"}, {"measurement": "AC50", "setting": "[3]", "value": "50 µM (active)"}, {"measurement": "AC50", "setting": "[4]", "value": "61.6 µM (active)"}, {"measurement": "AC50", "setting": "[5]", "value": "75.2 µM (active)"}, {"measurement": "outcome", "setting": "[6]", "value": "inactive"}, {"measurement": "outcome", "setting": "[7]", "value": "inactive"}, {"measurement": "outcome", "setting": "[8]", "value": "inactive"}, {"measurement": "outcome", "setting": "[9]", "value": "inactive"}, {"measurement": "outcome", "setting": "[10]", "value": "inactive"}, {"measurement": "AC50", "setting": "[11]", "value": "23.5 µM (active)"}, {"measurement": "outcome", "setting": "[12]", "value": "inactive"}, {"measurement": "outcome", "setting": "[13]", "value": "inactive"}, {"measurement": "outcome", "setting": "[14]", "value": "inactive"}, {"measurement": "outcome", "setting": "[15]", "value": "inactive"}, {"measurement": "outcome", "setting": "[16]", "value": "inactive"}, {"measurement": "outcome", "setting": "[17]", "value": "inactive"}, {"measurement": "outcome", "setting": "[18]", "value": "inactive"}, {"measurement": "outcome", "setting": "[19]", "value": "inactive"}, {"measurement": "outcome", "setting": "[20]", "value": "inactive"}, {"measurement": "outcome", "setting": "[21]", "value": "inactive"}, {"measurement": "outcome", "setting": "[22]", "value": "inactive"}, {"measurement": "outcome", "setting": "[23]", "value": "inactive"}, {"measurement": "AC50", "setting": "[24]", "value": "74.1 µM (active)"}]}]}
